The source of these data is PubChem BioAssay (NCATS).

“And” between values parts separate entries of the source, which are not always exact repeats. Equal values may be shown once. Results filed as inconclusive are left out. The source made the active and inactive calls. Unless noted, calls come from the whole dose curve; as a rule, active = well fitted curve in either direction with a large enough effect (not every such curve was filed as active); inconclusive = small, poorly fitted or top-dose-only effect, or another doubt; inactive = flat fitted curve, though single readings scatter.

Experiment [1] addresses Lysosomal acid glucosylceramidase (Homo sapiens) (UniProt P04062). Nature of the experiment: Glucocerebrosidase-p2 (AID 348; in the data active = potency below about 10 µM; note: potency is the fitted concentration of half-maximal effect). The following applies: purified GBA, blue fluorogenic substrate, 40 min. In short, it runs like this: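 Compounds titrated from 0.6 nM upwards against 0.2 nM enzyme in pH 5.9 citric acid/KH2PO4, taurocholate, tween-20; blue fluorogenic substrate 80 uM, 40 min room temperature, stopped and read Ex 365/Em 440 for AC50.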

The nature of experiment [2]: AP1 Signaling Pathway (AID 357). Note: % is set by controls: 0 for no effect and ±100 for the full control effect. The following applies: ME-180 AP-1-bla reporter, EGF-induced, beta-lactamase ratio, 5 h; at 7.69 µM (top of the series) unless noted. In short, it runs like this: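 Read-out was the 460nm/530nm emission ratio (excitation 405nm) after CCF4 loading for 2.5 hours at room temperature. Cells carried an AP-1-driven beta-lactamase reporter, were stimulated with EC50 EGF plus compound for 5 hours, and AC50 values came from titrations.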

Experiment [3] deals with Cytochrome P450 1A2 (Homo sapiens) (UniProt P05177). Nature of the experiment: p450-cyp1a2 (AID 410; calls by dose curve; note: potency is the fitted concentration of half-maximal effect;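 for activity change, negative = inhibition: -100% = full effect of reference inhibitor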). Particulars: recombinant CYP1A2, luciferin-ME demethylation, luminescence; series mostly up to 57 µM. In short, it runs like this:
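Inhibition was calculated relative to 57 uM furafylline (full inhibition). The reaction used human CYP1A2 at 20nM with Luciferin-ME at its Km, 100uM, driven by an NADPH-regenerating system for 60 min at room temperature.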

A short description of experiment [4]: NFAT Signaling Pathway (AID 444).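 Note: carbachol stimulus at about its EC50 of 1 µM final; % is set by controls: 0 for no effect and ±100 for the full control effect.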 Particulars: Jurkat NFAT-bla M1, carbachol, beta-lactamase ratio, 5 h; at 7.69 µM (top of the series) unless noted. In short, it runs like this:
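Jurkat cells with NFAT-driven β-lactamase reporter and co-expressed M1 receptor, stimulated with carbachol (final 1 uM, ~EC50), compound titration, 5 h at 37 °C. CCF4 loaded 1 h at RT; 460/530 nm ratio gave %activity and AC50.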

Experiment [5] can be described thus: Stat Signaling Pathway (AID 446).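 Note: ME-180 cervical cancer cells given 40 pM IL-6 alongside compound; SIE-controlled beta-lactamase reporter measured as 460/530 nm FRET emission ratio; % is set by controls: 0 for no effect and ±100 for the full control effect.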 The following applies: ME-180 SIE beta-lactamase reporter, IL-6 stimulated, 5 h; at 7.69 µM (top of the series) unless noted. An outline of the steps: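 Reporter line: ME-180 cervical carcinoma, SIE-beta-lactamase. Treatment: compound with 40 pM IL-6, 5 hrs, 37 C, in low-serum OPTI-MEM with 10 mM HEPES pH 7.3. Detection: 460/530 nm fluorescence.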

Experiment [6] addresses Glucocorticoid receptor (Homo sapiens) (UniProt P04150). Nature of the experiment: GR-GFP Redistribution (AID 450;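 active = compounds whose dose series gives a full or clear partial fitted curve of increased nuclear translocation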; note: potency is the fitted concentration of half-maximal effect). The following applies: U2OS GR-GFP nuclear translocation, laser cytometry, 2 h.
The target is the same in experiment [7]. The experiment is described as follows: GR-EFC Redistribution (AID 451; calls by dose curve; note: potency is the fitted concentration of half-maximal effect). Particulars: CHO-K1 GR-EFC translocation, beta-gal luminescence, 2 h. In short, it runs like this:
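CHO-K1 cells expressing nuclear EA and GR-ED fragments of b-gal; compounds titrated up to 46 uM final, 2 h at 37 C. GR nuclear translocation read as complemented b-gal luminescence after 1 h RT detection.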

The target in experiment [8] is Mitogen-activated protein kinase 10 (Mus musculus) (UniProt Q61831). The experiment is described as follows: JNK3 AlphaScreen Assay (AID 530).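 Note: kinase came from lysate of stimulated human HepG2 cells; signal reports phosphorylation of biotinylated GST-cJun 1-79 at Ser73 with 10 µM ATP; % is set by controls: 0 for no effect and ±100 for the full control effect.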 Particulars: JNK3 lysate, c-Jun phosphorylation; series mostly up to 57.1 µM. In short, it runs like this:
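qHTS format: compounds tested as titrations against IL-1beta/TNF-alpha-activated HepG2 lysate JNK3 with biotin-GST-cJun substrate and 10 uM ATP at room temperature. Loss of anti-phospho-cJun AlphaScreen signal indicates inhibition.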
(Alpha assays give light when donor and acceptor beads are brought close together.)

Experiment [9] deals with 3',5'-cyclic-AMP phosphodiesterase 4B (Homo sapiens) (UniProt Q07343). Nature of the experiment: qHTS Assay for Inhibitors of PDE-IV (AID 607; active = well fitted activation curve with a large enough effect in the main read-out, with a control signal flat, not every such curve was filed as active; note: % of control where 0% means no effect). Particulars: HEK293 ACTOne CNG channel cells, membrane potential fluorescence; series mostly up to 22.9 µM. An outline of the steps:
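Cell-based read-out of cAMP via a modified cyclic nucleotide-gated channel and membrane potential dye (535/590 nm) in HEK293 cells expressing PDE4 endogenously. Compounds tested up to 22.9 uM final; 100 uM RO 20-1724 reference.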
In general terms: In qHTS, concentration-response curves come from the screen itself.

The target of experiment [10] is Cytochrome P450 3A4 (Homo sapiens) (UniProt P08684). Nature of the experiment: qHTS Assay for Inhibitors and Substrates of Cytochrome P450 3A4 (AID 884; active = well fitted curve in the direction sought with a large enough effect; an effect the other way counts as inactive or inconclusive; note: potency is the fitted concentration of half-maximal effect; nearly all actives have a fitted effect of over 50% in size). The following applies: recombinant CYP3A4, Luciferin-PPXE luminescence; series mostly up to 57.1 µM. An outline of the steps: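 20 nM human CYP3A4 with 25 uM Luciferin-PPXE (at KM) in 200 mM KPO4, preincubated 10 min with compound; NADPH regeneration started a 60 min RT reaction. Luciferin detected by luminescence, normalized to 57 uM ketoconazole as full inhibition.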

Experiment [11] shares this target. Nature of the experiment: qHTS Assay for Activators of Cytochrome P450 3A4 (AID 885; active = well fitted curve in the direction sought with a large enough effect; an effect the other way counts as inactive or inconclusive; note: nearly all actives have a fitted effect of over 65% in size). The following applies: recombinant CYP3A4, Luciferin-PPXE luminescence, 60 min; series mostly up to 57.1 µM. An outline of the steps:
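Signal was normalized against complete inhibition by 57 uM ketoconazole. The reaction used 20nM CYP3A4 with 25uM Luciferin-PPXE, 10-min compound preincubation and a 60-min NADPH-supported step at RT.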

Experiment [12] in a line: qHTS Assay for Lipid Storage Modulators (AID 1519; calls by dose curve). Particulars: Drosophila S3 cells, BODIPY lipid droplet/cell ratio, laser cytometry, cells loaded with oleic acid. An outline of the steps:
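Cells seeded at 5,000 per well were treated with compounds over a concentration series and loaded with oleic acid (400 uM, as added). Lipid droplet fluorescence (488 nm excitation, 500-530 nm channel) was read by laser-scanning cytometry and normalized to 20 uM Triacsin C.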

Experiment [13] has as its target Dual specificity protein kinase CLK4 (Homo sapiens) (UniProt Q9HAZ1). Nature of the experiment: qHTS Assay for Inhibitors of CDC-like Kinase 4 (ADP-FP Assay) (AID 1795; active = well fitted curve in the direction sought with a large enough effect; an effect the other way counts as inactive or inconclusive; note: % is set by controls: 0 for no effect and ±100 for the full control effect; nearly all actives have a fitted effect of over 60% in size). Particulars: Transcreener ADP fluorescence polarization; series mostly up to 50 µM. In short, it runs like this:
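Kinase activity was followed as ADP output, converted from fluorescence polarization with a calibration curve. Reactions ran one hour at low ATP (1 uM) with RS peptide substrate.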

The target of experiment [14] is Ubiquitin carboxyl-terminal hydrolase 1 (Homo sapiens) (UniProt O94782). The experiment is described as follows: Inhibitors of USP1/UAF1: Pilot qHTS (AID 504865; active = well fitted curve in the direction sought with a large enough effect; an effect the other way counts as inactive or inconclusive;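 note: rhodamine fluorescence freed from ubiquitin-rhodamine substrate followed over time; top concentration of the series differs between compounds; % is set by controls: 0 for no effect and ±100 for the full control effect; nearly all actives have a fitted effect of over 35% in size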). The following applies: purified USP1/UAF1, Ub-rhodamine cleavage fluorescence; series mostly up to 54.9 µM. An outline of the steps: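 Enzyme-free wells gave the negative control, while test wells held 1nM USP1/UAF1 preincubated with compound for 15 min at room temperature. Ub-Rho at 150nM final started the reaction, and fluorescence at 480/540 nm was recorded kinetically.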

In experiment [15] the target is Dual specificity protein kinase CLK4 (Homo sapiens) (UniProt Q9HAZ1). The experiment is described as follows: qHTS Assay for Inhibitors of CDC-like Kinase 4 (ADP-Glo Assay) (AID 1771; active = well fitted curve in the direction sought with a large enough effect; an effect the other way counts as inactive or inconclusive; note: potency is the fitted concentration of half-maximal effect; nearly all actives have a fitted effect of over 70% in size). The following applies: recombinant CLK4, ADP-Glo luminescence; series mostly up to 80 µM. An outline of the steps: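 Kinase reaction: Clk4 at 25 nM, RS repeat peptide substrate at 100 uM, ATP at 1 uM, 1 hr, room temperature. Product ADP detected as luciferase signal via ADP-Glo.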

A short description of experiment [16]: qHTS Assay for Identification of Small Molecule Agonists for Hypoxia Response Element Signaling Pathway (AID 914; active = well fitted activation curve with a large enough effect in the signal ratio, with a control signal flat, not every such curve was filed as active; the % refers to the signal ratio; note: % of control where 0% means no effect). The following applies: ME-180 (cervical carcinoma) HRE-bla reporter, beta-lactamase ratio, CoCl2, 17 h; activation: stronger effect = higher value. In short, it runs like this: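 In Opti-MEM containing 0.5% dialyzed FBS and 10 mM HEPES, ME-180 HRE-bla cells received a compound titration and EC50 CoCl2. They were incubated 17 hours, then CCF4-loaded 2.5 hours at room temperature before ratio reading.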

Where [17] appears, read: measured here: cell count channel max response.
Setting [18] is: measured here: lipid channel max response.

Chain of 3',5'-cyclic-AMP phosphodiesterase 4B (Homo sapiens) (Q07343 whole entry, looked up): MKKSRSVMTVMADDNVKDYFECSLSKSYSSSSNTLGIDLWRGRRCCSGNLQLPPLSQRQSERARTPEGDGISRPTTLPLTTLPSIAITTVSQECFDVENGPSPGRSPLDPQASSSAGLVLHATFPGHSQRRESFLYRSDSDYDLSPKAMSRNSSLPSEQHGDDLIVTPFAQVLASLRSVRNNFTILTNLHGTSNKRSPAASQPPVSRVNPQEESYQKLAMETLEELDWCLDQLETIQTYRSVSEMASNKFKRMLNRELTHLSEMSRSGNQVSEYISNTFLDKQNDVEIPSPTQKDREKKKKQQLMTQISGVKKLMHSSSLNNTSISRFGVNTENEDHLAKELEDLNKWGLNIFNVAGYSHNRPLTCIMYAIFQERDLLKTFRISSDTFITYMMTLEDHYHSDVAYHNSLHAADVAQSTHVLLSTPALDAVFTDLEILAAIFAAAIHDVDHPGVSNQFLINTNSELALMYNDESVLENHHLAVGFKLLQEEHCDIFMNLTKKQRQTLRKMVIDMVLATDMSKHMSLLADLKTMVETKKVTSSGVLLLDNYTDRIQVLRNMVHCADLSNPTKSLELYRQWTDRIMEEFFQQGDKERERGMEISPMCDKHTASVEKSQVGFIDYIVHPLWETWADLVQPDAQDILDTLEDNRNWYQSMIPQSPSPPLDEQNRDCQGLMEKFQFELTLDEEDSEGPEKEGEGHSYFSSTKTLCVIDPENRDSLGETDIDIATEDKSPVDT
Chain of Ubiquitin carboxyl-terminal hydrolase 1 (Homo sapiens) (O94782 whole entry, looked up): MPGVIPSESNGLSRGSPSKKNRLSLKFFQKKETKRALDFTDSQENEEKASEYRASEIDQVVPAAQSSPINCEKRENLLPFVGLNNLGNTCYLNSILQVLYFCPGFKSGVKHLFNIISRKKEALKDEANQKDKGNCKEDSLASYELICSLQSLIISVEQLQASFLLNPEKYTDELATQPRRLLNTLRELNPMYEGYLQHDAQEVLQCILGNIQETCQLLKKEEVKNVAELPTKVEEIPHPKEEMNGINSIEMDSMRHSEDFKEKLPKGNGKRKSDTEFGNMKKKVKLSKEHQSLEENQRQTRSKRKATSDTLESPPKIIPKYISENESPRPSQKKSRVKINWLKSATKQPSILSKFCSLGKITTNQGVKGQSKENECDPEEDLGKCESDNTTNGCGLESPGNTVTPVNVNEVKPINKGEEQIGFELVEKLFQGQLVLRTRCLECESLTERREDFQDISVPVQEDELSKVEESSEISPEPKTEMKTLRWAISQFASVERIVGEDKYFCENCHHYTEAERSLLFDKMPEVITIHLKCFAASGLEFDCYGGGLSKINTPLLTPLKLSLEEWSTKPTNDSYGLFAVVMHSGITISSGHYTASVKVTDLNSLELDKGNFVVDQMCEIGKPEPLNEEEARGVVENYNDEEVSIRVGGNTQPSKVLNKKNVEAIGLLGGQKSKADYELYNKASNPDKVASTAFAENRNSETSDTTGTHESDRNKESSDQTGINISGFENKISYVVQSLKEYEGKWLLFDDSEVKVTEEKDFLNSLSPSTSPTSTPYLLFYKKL
Chain of Glucocorticoid receptor (Homo sapiens) (P04150 whole entry, looked up): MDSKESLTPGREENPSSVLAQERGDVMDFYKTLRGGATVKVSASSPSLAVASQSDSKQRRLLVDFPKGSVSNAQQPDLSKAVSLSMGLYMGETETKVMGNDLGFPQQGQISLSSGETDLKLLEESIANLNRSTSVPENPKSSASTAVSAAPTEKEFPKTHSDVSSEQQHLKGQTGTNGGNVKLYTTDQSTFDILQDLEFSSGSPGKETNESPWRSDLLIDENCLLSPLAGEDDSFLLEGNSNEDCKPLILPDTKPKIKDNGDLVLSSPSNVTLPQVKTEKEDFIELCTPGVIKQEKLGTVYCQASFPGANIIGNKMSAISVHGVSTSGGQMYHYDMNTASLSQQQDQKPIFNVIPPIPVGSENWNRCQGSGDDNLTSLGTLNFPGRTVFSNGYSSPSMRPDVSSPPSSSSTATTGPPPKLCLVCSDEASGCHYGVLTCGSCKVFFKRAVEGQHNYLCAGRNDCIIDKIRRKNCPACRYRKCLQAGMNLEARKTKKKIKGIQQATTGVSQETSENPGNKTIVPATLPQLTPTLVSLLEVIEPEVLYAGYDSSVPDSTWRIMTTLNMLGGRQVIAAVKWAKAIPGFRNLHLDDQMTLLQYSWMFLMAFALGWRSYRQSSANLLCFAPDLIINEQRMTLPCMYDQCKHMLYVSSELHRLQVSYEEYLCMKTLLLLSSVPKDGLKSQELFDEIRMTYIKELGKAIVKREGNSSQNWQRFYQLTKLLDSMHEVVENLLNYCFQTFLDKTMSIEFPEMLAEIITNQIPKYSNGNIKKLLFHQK
Chain of Cytochrome P450 3A4 (Homo sapiens) (P08684 whole entry, looked up): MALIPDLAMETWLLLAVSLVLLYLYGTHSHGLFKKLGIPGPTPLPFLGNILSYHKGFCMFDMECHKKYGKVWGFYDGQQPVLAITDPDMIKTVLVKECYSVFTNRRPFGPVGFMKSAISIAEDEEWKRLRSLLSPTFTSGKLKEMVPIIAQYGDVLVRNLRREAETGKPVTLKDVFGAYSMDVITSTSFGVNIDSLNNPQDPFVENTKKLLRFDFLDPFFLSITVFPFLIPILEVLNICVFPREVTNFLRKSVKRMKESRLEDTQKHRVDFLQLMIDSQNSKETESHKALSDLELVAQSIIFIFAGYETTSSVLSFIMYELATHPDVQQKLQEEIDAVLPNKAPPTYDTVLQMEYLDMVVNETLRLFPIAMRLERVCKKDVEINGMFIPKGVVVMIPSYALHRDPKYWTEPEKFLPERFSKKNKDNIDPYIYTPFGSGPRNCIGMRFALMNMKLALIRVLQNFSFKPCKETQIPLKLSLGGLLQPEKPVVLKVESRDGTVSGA
Chain of Lysosomal acid glucosylceramidase (Homo sapiens) (P04062 whole entry, looked up): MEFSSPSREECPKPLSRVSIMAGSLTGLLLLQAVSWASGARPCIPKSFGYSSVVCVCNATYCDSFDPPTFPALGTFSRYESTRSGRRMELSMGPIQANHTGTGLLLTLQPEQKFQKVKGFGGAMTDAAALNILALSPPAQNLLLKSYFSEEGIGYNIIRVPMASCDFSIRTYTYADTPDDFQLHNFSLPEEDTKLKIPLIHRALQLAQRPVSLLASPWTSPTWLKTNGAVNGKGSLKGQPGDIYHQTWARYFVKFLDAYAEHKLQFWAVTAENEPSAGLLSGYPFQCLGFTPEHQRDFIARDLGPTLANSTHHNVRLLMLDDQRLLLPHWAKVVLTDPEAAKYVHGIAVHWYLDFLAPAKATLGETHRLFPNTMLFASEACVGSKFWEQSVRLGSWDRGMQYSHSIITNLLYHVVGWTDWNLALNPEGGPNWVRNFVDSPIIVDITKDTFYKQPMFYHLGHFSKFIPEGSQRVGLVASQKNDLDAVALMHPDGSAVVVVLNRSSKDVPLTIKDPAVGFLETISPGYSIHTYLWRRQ
Chain of Dual specificity protein kinase CLK4 (Homo sapiens) (Q9HAZ1 whole entry, looked up): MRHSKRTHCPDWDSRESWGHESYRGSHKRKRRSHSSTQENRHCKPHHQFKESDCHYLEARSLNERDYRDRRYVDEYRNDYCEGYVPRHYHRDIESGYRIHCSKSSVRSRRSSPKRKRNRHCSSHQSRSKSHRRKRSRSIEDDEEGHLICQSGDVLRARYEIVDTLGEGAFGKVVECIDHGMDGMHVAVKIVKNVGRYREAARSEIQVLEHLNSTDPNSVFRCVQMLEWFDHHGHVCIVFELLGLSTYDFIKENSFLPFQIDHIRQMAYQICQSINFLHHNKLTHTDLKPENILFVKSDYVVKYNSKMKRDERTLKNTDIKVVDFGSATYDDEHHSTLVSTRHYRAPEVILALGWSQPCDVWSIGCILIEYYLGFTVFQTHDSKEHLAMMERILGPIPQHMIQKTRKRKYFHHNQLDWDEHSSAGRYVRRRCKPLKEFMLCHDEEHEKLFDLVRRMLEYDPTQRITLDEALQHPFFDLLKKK
Chain of Cytochrome P450 1A2 (Homo sapiens) (P05177 whole entry, looked up): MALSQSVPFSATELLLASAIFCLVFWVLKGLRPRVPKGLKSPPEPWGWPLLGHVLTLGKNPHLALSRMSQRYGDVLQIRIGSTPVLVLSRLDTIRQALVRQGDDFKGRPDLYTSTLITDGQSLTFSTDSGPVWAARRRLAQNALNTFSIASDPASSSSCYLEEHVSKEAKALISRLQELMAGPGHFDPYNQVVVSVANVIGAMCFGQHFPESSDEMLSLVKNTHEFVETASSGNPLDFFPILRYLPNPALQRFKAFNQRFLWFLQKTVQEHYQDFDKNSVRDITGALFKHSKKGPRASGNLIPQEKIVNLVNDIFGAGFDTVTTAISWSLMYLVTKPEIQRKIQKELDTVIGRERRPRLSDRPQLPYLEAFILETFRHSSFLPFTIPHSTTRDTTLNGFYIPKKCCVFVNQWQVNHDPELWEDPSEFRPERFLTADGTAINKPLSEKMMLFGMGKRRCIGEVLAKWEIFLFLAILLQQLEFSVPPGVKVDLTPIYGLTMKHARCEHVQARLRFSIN

For the compound `Cc1cnc(CNc2ncnc3ccc(-c4ccccc4C(F)(F)F)cc23)cn1`, the Potency in experiment [1] is > 11.4 µM (inactive); in [3], 12.6 µM (active); in experiment [6] it was > 46 µM (inactive); in experiment [7], > 46 µM (inactive); in experiment [10], 2 µM (active). Moreover, the activity change, negative = inhibition in experiment [2] was 15.7% (inactive); in experiment [4], -22.4% (inactive); in experiment [12] (at 57.5 µM (top of the series)), 0.934% (inactive). Further, the activity, negative = inhibition in experiment [5] was -29.2% (inactive). In addition, the Potency result in experiment [8], in experiment [9], in [11], in [13] and in [14] was “inactive” in each case. For the same compound, the max response in [12] (setting [17]) is 8.56%; in experiment [12] (setting [18]), 7.96%.
On to `Cc1nc2cnc(Nc3ccccc3)nc2n(C[C@H]2CCCO2)c1=O`, for which the Potency in experiment [1] was > 11.4 µM (inactive); in experiment [6] it was > 9.22 µM (inactive); in experiment [7], > 46 µM (inactive); in experiment [15] it was 22.4 µM (active). The activity change, negative = inhibition in [2] was -11% (inactive); in experiment [4], 9.56% (inactive); in [12] (at 57.5 µM (top of the series)), -5.71% (inactive). Further, in [5], the activity, negative = inhibition was -15.1% (inactive). The Potency entry in [8], in experiment [9], in [11] and in experiment [14] was “inactive” throughout. Further, the max response in experiment [12] (setting [17]) is -3%; in experiment [12] (setting [18]), -12.3%.
For `C[C@@H]1CCC[C@H](C)N1NC(=O)c1ccc(Cl)c(S(N)(=O)=O)c1`, the activity change, negative = inhibition in [2] was 2.6% [at 17.2 µM] (inactive) and 10.6% [at 17.2 µM] (inactive); in experiment [4] it was 2.78% [at 17.2 µM] (inactive) and -21.9% [at 17.2 µM] (inactive); in [12] (at 25.7 µM (top of the series)), 1.49% (inactive). In addition, the Potency result in experiment [3], in [8], in experiment [9] and in [14] was “inactive” each time. The activity, negative = inhibition in experiment [5] was 9.09% [at 17.2 µM] (inactive) and 21.6% [at 17.2 µM] (inactive). Further, the Potency in [6] and in [7] was > 20.6 µM (inactive) throughout. The activation in [16] is -10.1% (inactive) and -0.309% (inactive). Moreover, the results for the max response in experiment [12] (setting [17]) and in [12] (setting [18]) were 17.3% and 17%, respectively.
